The source of these data is PubChem BioAssay AID463173 (ICCB-Longwood Screening Facility, Harvard Medical School, 2010).

About 1,700 (3.3%) of roughly 52,000 compounds were called active. This is one part of a sample in which actives are shown more often than they occur. Unmarked numbers belong to inactive results. Rule as the data show it: active = survival mostly below about 52% (no sharp cut-off); inactive = mostly above about 56%.

The test system of this test is Wild type. Nature of the test: growth inhibition of S. aureus wild type versus tarO mutant, primary screen, teichoic acid synthesis inhibitors, RN4220, OD600 (AID 463173). Particulars: S. aureus RN4220 wild type/DeltatarO growth, OD600, 18 h, hits give low values, screened at 18.75 µg/mL (by protocol).
As for `CC(C)(C)c1ccc(C(=O)NC2(C(F)(F)F)NC(=O)N(CCc3ccccc3)C2=O)cc1` (stereo unspecified), the survival was 43%.
In the case of `COc1ccc(S(=O)(=O)n2nc(C)c(S(=O)(=O)N3CCCCC3)c2C)cc1`, the survival is 63%.
Turning to `COc1ccc(NC(=O)Cc2ccc(NC(=O)N3CCCCc4ccccc43)cc2)c(OC)c1`, the survival was 60%.
The figure for `Cc1ccc(Cn2c(SCC(=O)NCc3ccccc3Cl)nc3ccsc3c2=O)cc1` is -6% (active); for `Cc1ccc(CN2COc3c(Cl)cc4c(-c5ccccc5)cc(=O)oc4c3C2)cc1` it is 87%; for `CNC(=O)C1CCC(Cn2c(=O)[nH]c3ccsc3c2=O)CC1` (stereo unspecified) it is 80%.
To `Cc1cccc(CCn2c(=O)c3ccccc3n(Cc3ccccc3C)c2=O)c1` belongs 59%; to `O=C(Nc1ncn[nH]1)C(F)(F)C(F)F`, 108%.
Regarding `COc1cccc2cc(-c3cn4c(n3)sc3cc(F)ccc34)c(=O)oc12`, the survival was 75%.
For `CC(C)(C)OC(=O)N1CCC(c2c(C(=O)NC3CCN(Cc4ccccc4)CC3)cnn2-c2cccc(F)c2)CC1`, the survival is 76%.
With `CCCN(CCC)C(=O)Cn1c(=O)n(Cc2ccc(C(=O)NCCc3ccc(Cl)cc3)cc2)c(=O)c2ccccc21`, the survival is 113%.
Consider `Cc1ccc(NC(=O)C(Cc2c[nH]c3ccccc23)NC(=O)OCC(C)C)cc1` (stereo unspecified), for which the survival is 54%.
In the case of `COc1cc(Cl)c(C)cc1NC(=O)Cn1cc(S(=O)(=O)N2CCN(c3ccccc3F)CC2)c2ccccc2c1=O`, the survival is 68%.
Turning to `O=C(c1cc2c(Cl)nc3ccccc3c2s1)N1CCCCC1`, the survival was 58%.
Regarding `COCCNC(=O)c1ccc2c(=O)n(CCOC)c(SCC(=O)c3c[nH]c4ccccc34)nc2c1`, the survival was -1% (active).
Take `CC(=O)c1cc(-c2ccc(F)cc2)n(CC(=O)Nc2cc(C)cc(C)c2)c1C`: the survival was 66%.
Take `Cc1ccc(C(=O)N2CCC(C(N)=O)CC2)cc1NC(=O)c1nsc2ccccc12`: the survival is 72%.
With `CCCCNC(=O)CSc1nc2cc3c(cc2c(=O)n1CCCC(=O)NCCc1ccc(OC)c(OC)c1)OCO3`, the survival is 129%.
For `CCOC(=O)c1cc(S(=O)(=O)N2CCN(c3ccccc3F)CC2)[nH]n1`, the survival is -6% (active).
Regarding `CCCCN(CCCNC(=O)c1cc(Nc2ccc(OC)c(OC)c2)nc2ccccc12)Cc1ccccc1`, the survival was 79%.
Regarding `COc1ccc(CNC(=O)Cn2ncc3c([nH]c4ccccc43)c2=O)cc1`, the survival was 63%.
The figure for `COc1ccc(NS(=O)(=O)c2ccc3nc(-c4ccccc4)[nH]c3c2)cc1` is 81%.
With `Cc1ccccc1C(=O)Nc1c(C)nc(Nc2ccccc2)nc1Nc1ccccc1`, the survival is 94%.
On to `O=C(CCc1nc2cccnc2n1Cc1cccs1)Nc1cccc(C(F)(F)F)c1`, for which the survival is 79%.
As to `O=S(=O)(c1ccc(-c2csc(=Nc3ccc(OC(F)(F)Cl)cc3)n2CCCO)cc1)N1CCCC1`, the survival was 132%.
As for `CCc1c(C)nc2nncn2c1Nc1cccc(C)c1`, the survival is 91%.
Consider `COc1ccc2c(CNC3CCCCCC3)c(C(=O)O)n(Cc3ccccc3F)c2c1`, for which the survival is 89%.
With `O=C(NCc1ccccc1Br)c1ccc2c(c1)nc1n2CCOC1`, the survival is -3% (active).
Regarding `COc1ccc(CNC(=O)CSc2c3c(nc4ccc(Cl)cc24)CCCC3)cc1`, the survival was 76%.
With `Cc1ccc(C)c(N(CC(=O)Nc2ccccc2)S(C)(=O)=O)c1`, the survival was 99%.
Consider `CCc1nn(CC(=O)Nc2ccc(NC(C)=O)cc2)c(=O)c2cc3sccc3n12`, for which the survival was 86%.
Take `O=C(CSc1ccc2nnc(CCNS(=O)(=O)c3ccccc3)n2n1)Nc1ccccc1C(F)(F)F`: the survival was 107%.
For the molecule `CCC(C(=O)NC1CCCCC1)n1c(SCc2ccccc2F)nc2ccncc21` (stereo unspecified), the survival was 73%.
As to `COc1ccccc1C(=O)Nc1nnc(SCc2cc(=O)c3ccccc3[nH]2)s1`, the survival was 72%.
For the molecule `CCCCNC(=O)c1nn(-c2ccc(C)cc2)c(=O)n(C)c1=O`, the survival was 68%.
Turning to `CCOC(=O)c1cnc2ccc(OC)cc2c1Nc1cccc(C(C)=O)c1`, the survival was 2% (active).
As to `CCOc1ccccc1N1CC(c2nc3ccccc3n2CCCOc2ccccc2OC)CC1=O` (stereo unspecified), the survival was 79%.
Consider `CC(=O)c1ccc(NS(=O)(=O)c2ccc3[nH]c4c(c3c2)CCCC4)cc1`, for which the survival was 84%.
`CCc1ccc(C2c3c(-c4ccccc4O)n[nH]c3C(=O)N2Cc2cccnc2)cc1` (stereo unspecified): the survival is 71%.
Regarding `Cc1ccc2sc(N3CCN(C(=O)CCS(=O)(=O)c4ccc(Cl)cc4)CC3)nc2c1C`, the survival was 75%.
Consider `COCCCNC(=O)c1ccc(Cn2c(=O)c3ccccc3n(CC(=O)Nc3c(C)cccc3C)c2=O)cc1`, for which the survival is 83%.
As for `N#Cc1cc2cc3c(cc2nc1N1CCCN(C(=O)c2ccccc2)CC1)OCO3`, the survival was 103%.
Take `O=c1[nH]c2ccccc2c(O)c1-c1nc2ccccc2c(=O)[nH]1`: the survival is 109%.
Regarding `COc1cc(OC)c(NC(=O)CN(C)S(=O)(=O)c2ccc3c(c2)CCCC(=O)N3)cc1Cl`, the survival was 1% (active).
For `CC1=C(C(=O)Nc2ccccc2Br)C2(CCC(C)CC2)OC1=O` (stereo unspecified), the survival is 83%.
Turning to `Cc1cn(C)c(CC(=O)N2CCN(c3cccc(Cl)c3)CC2)c1C(=O)O`, the survival is 78%.
Regarding `Cc1ccccc1Nc1c(-c2cccc(Cl)c2)nc2ncccn12`, the survival is 83%.
In the case of `CCOc1ccc(OCC)c(NS(=O)(=O)c2c(C(=O)N3CCCCCC3)c(C)n(C)c2C)c1`, the survival is 71%.
As to `CCOc1ccc(C(=O)N2CCCCC2CCN2CCOCC2)cc1` (stereo unspecified), the survival was 88%.
With `CC1CCN(S(=O)(=O)c2ccc3c(c2)oc(=O)n3CC(=O)N2CCCCC2)CC1`, the survival is 76%.
For the molecule `Cc1ccc(OCC(=O)Nc2cccc(-c3nc4ccccc4s3)c2)cc1`, the survival was 55%.
For the molecule `CCc1ccccc1NC(=O)CSc1nnc2ccc3ccccc3n12`, the survival is 80%.
On to `CCOc1cccc2cc(-c3cn4c(n3)sc3cc(C)ccc34)c(=O)oc12`, for which the survival is -6% (active).
Consider `CC(=O)N1CCc2cc(S(=O)(=O)NC(CC(C)C)C(=O)NCCc3cccc(C)c3)ccc21` (stereo unspecified), for which the survival was 76%.
On to `Brc1ccc2nc(SCCOc3ccccc3)[nH]c2c1`, for which the survival is 0% (active).
Consider `Cc1cccc(NC(c2ccccc2C)c2ccc3ccc(C)nc3c2O)n1` (stereo unspecified), for which the survival is -3% (active).
Turning to `O=C(NCC1CCN(Cc2cccc(Cl)c2)CC1)Nc1ccc(F)c(Cl)c1`, the survival is 14% (active).
With `CCOC(=O)c1c(C)oc2c1cc(NS(=O)(=O)c1ccc(C)cc1)c1ccccc12`, the survival is 86%.
Take `O=C(Cn1c(=O)c2ccccc2n(CC(=O)Nc2ccc(F)cc2)c1=O)NCCc1ccccc1`: the survival was 127%.
The figure for `CCOC(=O)c1c(S(=O)(=O)N2CCC(C(=O)Nc3ncccc3C)CC2)c(C)n(C)c1C` is 72%; for `COc1cccc(C(=O)Nc2ccccc2-c2nnc(-c3ccc(C(C)(C)C)cc3)o2)c1` it is 71%; for `O=C(O)c1ccc(-c2ccc(/C=N/N3C(=O)C4C(C3=O)C3C=CC4C34CC4)o2)cc1` (stereo unspecified) it is 110%.
Consider `COc1ccc(C(=O)/C=C/c2cn(CC(O)CN3CCc4ccccc43)c3ccccc23)cc1OC` (stereo unspecified), for which the survival is 87%.
As for `COc1ccc(OC)c(-c2cc(C(=O)NC(C)c3ccccc3)no2)c1` (stereo unspecified), the survival is -12% (active).
Take `CCc1ccccc1NC(=O)N1CCC(CN2CCc3ccccc3C2)CC1`: the survival is 60%.
The figure for `Cc1cccc(NC(=O)CCn2cnnn2)c1C` is 71%.
`Cc1ccc(OC(=O)c2snnc2C)cc1C`: the survival is 117%.
In the case of `Cc1ccc2cccc(NC(=O)c3cccc4ccccc34)c2n1`, the survival was -10% (active).
Take `COc1ccc2sc(N)nc2c1`: the survival is 115%.
`N=c1nc(SCCC(=O)O)ss1`: the survival was 112%.
As for `CCS(=O)(=O)N1CCc2cc(C(=O)NC(C)c3ccccc3)ccc21` (stereo unspecified), the survival was 90%.
For the molecule `CCOC(=O)CC(NC(=O)c1cc2c(=O)n3cccc(C)c3nc2s1)c1ccc(OCC(C)C)c(OC)c1` (stereo unspecified), the survival was 77%.
The figure for `Cc1cc(OC(C)C(=O)Nc2c(C(=O)c3ccc(F)cc3)oc3ccccc23)ccc1Cl` (stereo unspecified) is 68%.
Turning to `COc1cccc(COC(=O)c2nn(-c3ccccc3)nc2N)c1`, the survival was 24%.
For the molecule `CC1CCN(S(=O)(=O)c2ccc3c(c2)oc(=O)n3CC(=O)O)CC1`, the survival is -3% (active).
Take `Cc1cccc2sc(N(Cc3cccnc3)C(=O)CCS(=O)(=O)c3ccccc3)nc12`: the survival is 82%.
As to `COc1ccc(C(=O)Nc2c(C(=O)c3ccccc3)oc3ccccc23)cc1`, the survival was 75%.
With `COc1ccc(OCC(=O)N2CCN(C(=O)c3cccc(OC)c3)CC2)cc1`, the survival was 88%.
As for `Nc1nn(-c2ccccc2)nc1C(=O)OCc1ccccc1Br`, the survival is -2% (active).
On to `Cc1ccc(C)c(Cn2c(=O)n(CCCCC(=O)NCc3ccc4c(c3)OCO4)c(=O)c3ccccc32)c1`, for which the survival is 110%.
For `Nc1nn(-c2ccccc2)nc1C(=O)OCc1c(F)cccc1Cl`, the survival was 61%.
In the case of `CCc1noc(-c2ccc(N3CCC(C)CC3)c([N+](=O)[O-])c2)n1`, the survival is 93%.
The figure for `Cc1cccc(N2CCN(S(=O)(=O)c3cn(C)c(C)n3)CC2)c1C` is -3% (active).
Turning to `CCCCOc1ccc(S(=O)(=O)N2CCN(c3ccccc3OCC)CC2)cc1`, the survival is 112%.
To `COc1ccccc1C1c2c(-c3ccc(Cl)cc3)n[nH]c2C(=O)N1c1ccc(C)cc1` (stereo unspecified) belongs 85%.
With `COc1cc(OC)c(Nc2nc3ccccc3c3nncn23)cc1Cl`, the survival was 136%.
The figure for `O=C1CC(c2nc3ccccc3n2CCCCOc2ccccc2)CN1c1ccccc1Cl` (stereo unspecified) is 61%; for `COc1ccc(C)cc1NC(=O)CN1C(=O)CCc2cc(S(=O)(=O)N3CCOCC3)ccc21` it is 128%; for `COc1ccc(-c2cnc(NCc3ccc(C)cc3)n2C)cc1` it is 108%.
For the molecule `CN(C)S(=O)(=O)Nc1ccc(-c2cn3ccsc3n2)cc1`, the survival is 14% (active).
With `Cc1ccc(Nc2nc(C(N)=O)c(NC(=O)c3ccccc3Br)s2)cc1`, the survival was 71%.
Regarding `Cc1ccccc1C(=O)Oc1c(Sc2ccccc2)c(C)nn1C(C)(C)C`, the survival was 50%.
To `Cc1ccc(-c2nc3ccc(Cl)cn3c2Nc2ccccc2C)s1` belongs 94%; to `Cc1cc(C)c(NC(=O)c2oc3c(c2C)-c2[nH]ncc2CC3)c(C)c1`, 81%; to `CCCCN1CC(c2nc3ccccc3n2CCCCOc2cc(C)ccc2C)CC1=O` (stereo unspecified), -6% (active).
To `COc1ccc(N2CCN(C(=O)c3ccc(CS(=O)(=O)c4ccc(Br)cc4)o3)CC2)cc1` belongs 132%; to `CCOc1ccc(CCNC(c2nnc(-c3ccccc3)o2)c2ccccc2Cl)cc1OCC` (stereo unspecified), 4% (active).
`Cc1ccc(C)c(N2CCN(c3nc4ccccc4c(=O)n3-c3ccccc3)CC2)c1`: the survival is 10% (active).
As to `O=C(NC1CCCCC1)c1cc(Nc2cccc(C(F)(F)F)c2)nc2ccccc12`, the survival is 72%.
`Cc1nc2c(C(=O)NCCc3ccccc3)c[nH]n2c(=O)c1Cc1ccc(F)cc1Cl`: the survival is -15% (active).
Take `CCOC(=O)c1cccc(NS(=O)(=O)c2c(C)nc3sc(C)cn3c2=O)c1`: the survival was 81%.
